Reference: PubChem BioAssay AID1159580 (chemical genetic matrix, 2015)
Screen size: about 5,500 compounds; about 2,000 (36%) were called active. About 18% were inconclusive and are not listed. No stated cut-off is given here; in the data, active means normalized growth mostly below about 0.91 (no sharp cut-off); inconclusive means no clear call, values can overlap the other calls; inactive means mostly above about 0.92. This is one part of the list.

Test: chemical genetic growth profiling, strain panel (AID 1159580);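 further: tested at 20 µM; growth read once vehicle control cultures reached saturation at 30 °C; 1 = growth at the plate median or of vehicle wells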
Details: growth OD

Measured: normalized growth

CCOC(=O)C(Cc1ccc(O)cc1)NC(C)=O (configuration not stated)
inactive: S. cerevisiae deletion strains, locus YJR075W, strain HOC1, stronger effect = lower value 1.01 | S. cerevisiae deletion strains, locus YKL009W, strain mrt4, stronger effect = lower value 0.996 | S. cerevisiae deletion strains, locus YKL068W, stronger effect = lower value 1 | S. cerevisiae deletion strains, locus YKL085W, strain MDH1 (second series), stronger effect = lower value 1 | S. cerevisiae deletion strains, locus YKL085W, strain MDH1, stronger effect = lower value 1 | S. cerevisiae deletion strains, locus YKL160W, strain elf1, stronger effect = lower value 1.02 | S. cerevisiae deletion strains, locus YKL190W, strain CNB1, stronger effect = lower value 1.01 | S. cerevisiae deletion strains, locus YKR001C, strain vps1, stronger effect = lower value 0.995 | S. cerevisiae deletion strains, locus YKR026C, strain gcn3, stronger effect = lower value 1 | S. cerevisiae deletion strains, locus YKR091W, strain srl3, stronger effect = lower value 1 | S. cerevisiae deletion strains, locus YLL001W, strain dnm1, stronger effect = lower value 1.01 | S. cerevisiae deletion strains, locus YLL026W, stronger effect = lower value 0.997 | S. cerevisiae deletion strains, locus YLL041C, strain sdh2, stronger effect = lower value 1 | S. cerevisiae deletion strains, locus YLR027C, strain aat2, stronger effect = lower value 1 | S. cerevisiae deletion strains, locus YLR039C, strain RIC1, stronger effect = lower value 1.03 | S. cerevisiae deletion strains, locus YLR058C, strain SHM2, stronger effect = lower value 1.02 | S. cerevisiae deletion strains, locus YLR102C, strain apc9, stronger effect = lower value 1.01 | S. cerevisiae deletion strains, locus YLR113W, strain HOG1, stronger effect = lower value 1.01 | S. cerevisiae deletion strains, locus YLR221C, strain rsa3, stronger effect = lower value 0.987 | S. cerevisiae deletion strains, locus YLR258W, strain gsy2, stronger effect = lower value 1.01 | S. cerevisiae deletion strains, locus YLR262C, strain YPT6 (second series), stronger effect = lower value 0.968 | S. cerevisiae deletion strains, locus YLR262C, strain YPT6, stronger effect = lower value 1.01 | S. cerevisiae deletion strains, locus YLR268W, strain sec22, stronger effect = lower value 1.01 | S. cerevisiae deletion strains, locus YLR320W, strain mms22, stronger effect = lower value 0.994 | S. cerevisiae deletion strains, locus YLR330W, strain CHS5, stronger effect = lower value 1.01 | S. cerevisiae deletion strains, locus YLR342W, strain FKS1 (second series), stronger effect = lower value 1.07 | S. cerevisiae deletion strains, locus YLR342W, strain FKS1, stronger effect = lower value 1.01 | S. cerevisiae deletion strains, locus YLR357W, strain rsc2, stronger effect = lower value 1.01 | S. cerevisiae deletion strains, locus YLR370C, strain arc18, stronger effect = lower value 1 | S. cerevisiae deletion strains, locus YLR371W, strain rom2, stronger effect = lower value 1.02 | S. cerevisiae deletion strains, locus YLR384C, strain iki3, stronger effect = lower value 1 | S. cerevisiae deletion strains, locus YLR418C, strain cdc73, stronger effect = lower value 1 | S. cerevisiae deletion strains, locus YML016C, strain PPZ1, stronger effect = lower value 1.01 | S. cerevisiae deletion strains, locus YML032C, strain rad52, stronger effect = lower value 0.989 | S. cerevisiae deletion strains, locus YML120C, strain ndi1, stronger effect = lower value 1.01 | S. cerevisiae deletion strains, locus YML124C, strain tub3, stronger effect = lower value 0.999 | S. cerevisiae deletion strains, locus YMR058W, strain fet3, stronger effect = lower value 1.01 | S. cerevisiae deletion strains, locus YMR078C, strain ctf18, stronger effect = lower value 1.01 | S. cerevisiae deletion strains, locus YMR125W, strain sto1, stronger effect = lower value 0.995 | S. cerevisiae deletion strains, locus YMR129W, stronger effect = lower value 1.01 | S. cerevisiae deletion strains, locus YMR205C, strain PFK2, stronger effect = lower value 0.997 | S. cerevisiae deletion strains, locus YMR223W, strain ubp8, stronger effect = lower value 0.987 | S. cerevisiae deletion strains, locus YMR231W, strain pep5, stronger effect = lower value 1.01 | S. cerevisiae deletion strains, locus YMR263W, strain SAP30, stronger effect = lower value 1.01 | S. cerevisiae deletion strains, locus YMR307W, strain GAS1, stronger effect = lower value 1.06 | S. cerevisiae deletion strains, locus YNL067W, strain RPL9B, stronger effect = lower value 1.02 | S. cerevisiae deletion strains, locus YNL071W, strain lat1, stronger effect = lower value 1 | S. cerevisiae deletion strains, locus YNL128W, strain TEP1, stronger effect = lower value 1.02 | S. cerevisiae deletion strains, locus YNL153C, strain GIM3, stronger effect = lower value 1.01 | S. cerevisiae deletion strains, locus YNL183C, strain NPR1, stronger effect = lower value 0.879 | S. cerevisiae deletion strains, locus YNL209W, strain ssb2, stronger effect = lower value 0.996 | S. cerevisiae deletion strains, locus YNL233W, strain BNI4, stronger effect = lower value 1.01 | S. cerevisiae deletion strains, locus YNL248C, strain rpa49, stronger effect = lower value 0.999 | S. cerevisiae deletion strains, locus YNL250W, strain rad50, stronger effect = lower value 0.992 | S. cerevisiae deletion strains, locus YNL271C, strain bni1, stronger effect = lower value 0.993 | S. cerevisiae deletion strains, locus YNL298W, strain CLA4, stronger effect = lower value 1.01 | S. cerevisiae deletion strains, locus YNL307C, strain MCK1, stronger effect = lower value 1 | S. cerevisiae deletion strains, locus YNL322C, strain KRE1 (second series), stronger effect = lower value 1.05 | S. cerevisiae deletion strains, locus YNL322C, strain KRE1, stronger effect = lower value 1.01 | S. cerevisiae deletion strains, locus YNR049C, strain mso1, stronger effect = lower value 1.02 | S. cerevisiae deletion strains, locus YNR052C, strain pop2, stronger effect = lower value 0.993 | S. cerevisiae deletion strains, locus YOL006C, strain TOP1, stronger effect = lower value 1.06 | S. cerevisiae deletion strains, locus YOL012C, strain htz1 0.841 | S. cerevisiae deletion strains, locus YOL147C, strain pex11, stronger effect = lower value 0.997 | S. cerevisiae deletion strains, locus YOR001W, strain rrp6, stronger effect = lower value 0.949 | S. cerevisiae deletion strains, locus YOR061W, strain CKA2, stronger effect = lower value 1.02 | S. cerevisiae deletion strains, locus YOR069W, strain VPS5, stronger effect = lower value 1.01 | S. cerevisiae deletion strains, locus YOR070C, strain gyp1, stronger effect = lower value 1 | S. cerevisiae deletion strains, locus YOR080W, strain dia2, stronger effect = lower value 1.01 | S. cerevisiae deletion strains, locus YOR083W, strain WHI5, stronger effect = lower value 1.03 | S. cerevisiae deletion strains, locus YOR106W, strain vam3, stronger effect = lower value 1.04 | S. cerevisiae deletion strains, locus YOR136W, strain idh2, stronger effect = lower value 0.989 | S. cerevisiae deletion strains, locus YOR144C, strain elg1, stronger effect = lower value 1.01 | S. cerevisiae deletion strains, locus YOR184W, strain ser1, stronger effect = lower value 1.01 | S. cerevisiae deletion strains, locus YOR231W, strain MKK1, stronger effect = lower value 0.971 | S. cerevisiae deletion strains, locus YOR265W, strain rbl2, stronger effect = lower value 1 | S. cerevisiae deletion strains, locus YOR270C, strain vph1, stronger effect = lower value 1 | S. cerevisiae deletion strains, locus YOR290C, strain snf2, stronger effect = lower value 1.03 | S. cerevisiae deletion strains, locus YOR316C, strain cot1, stronger effect = lower value 1.02 | S. cerevisiae deletion strains, locus YPL051W, strain arl3, stronger effect = lower value 1.03 | S. cerevisiae deletion strains, locus YPL055C, strain LGE1, stronger effect = lower value 1.01 | S. cerevisiae deletion strains, locus YPL078C, strain atp4, stronger effect = lower value 1.02 | S. cerevisiae deletion strains, locus YPL106C, strain sse1, stronger effect = lower value 1.03 | S. cerevisiae deletion strains, locus YPL240C, strain hsp82, stronger effect = lower value 1 | S. cerevisiae deletion strains, locus YPL241C, strain CIN2, stronger effect = lower value 1.01 | S. cerevisiae deletion strains, locus YPL256C, strain CLN2, stronger effect = lower value 0.93 | S. cerevisiae deletion strains, locus YPR119W, strain clb2, stronger effect = lower value 1.01 | S. cerevisiae deletion strains, locus YPR141C, strain kar3, stronger effect = lower value 0.995 | S. cerevisiae deletion strains, locus YPR163C, strain tif3, stronger effect = lower value 1 | S. cerevisiae deletion strains, locus YPR167C, strain met16, stronger effect = lower value 1 | S. cerevisiae deletion strains, strain wtn01, stronger effect = lower value 1.01 | S. cerevisiae strains, strain wild type, stronger effect = lower value 1.01
